The values that follow come from PubChem BioAssay.

For part of these data: Potency and affinity values are given separately. The source made the active and inactive calls. Unless noted, the rule behind the calls is not given here.

The nature of assay [1]: antimalarial activity against Dd2 strain (AID 2302;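 active = growth inhibition above 50% at the single 2 µM test dose, taken to imply half-maximal potency below 2 µM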;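 note: 0% = DMSO untreated growth and 100% = chloroquine plus artemisinin killed control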). The settings on record: P. falciparum Dd2 in RBCs, LDH growth readout, 72 h; at 2 µM; active compounds read high.
Assay [2] can be described thus: human hepatoma cell viability loss – ATP luminescence, cytotoxicity control for P. falciparum antimalarial project, primary screen (AID 2303;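 active = inhibition above 50%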;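 note: 0% = DMSO wells and 100% = digitonin-killed cells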). The settings on record: HepG2 viability, 24-48 h, at 10 µM, active compounds read high.
Assay [3] concerns the target L-lactate dehydrogenase (Plasmodium falciparum (isolate CDC / Honduras)) (UniProt Q27743). The assay is described as follows: PfLDH activity inhibition – cell lysate, 3D7 strain, counter-screen for P. falciparum growth inhibition project (AID 2304).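 Note: 0% = vehicle and 100% = reference inhibitor.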 The settings on record: P. falciparum 3D7 crude extract, LDH APAD/NBT absorbance; at 2 µM; active compounds read high. (The purpose of a counterscreen is to sort out artefacts and off-target activity.)

Assay [4] in a line: inhibition of 3D7 malaria parasite growth – strain 3D7 (AID 2306).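 Note: 0% = DMSO wells and 100% = chloroquine plus artemisinin control wells.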 The following applies: P. falciparum 3D7 erythrocytic growth, LDH absorbance, 72 h; at 2 µM; active compounds read high.
The target of assay [5] is Calcium-dependent protein kinase 1 (Plasmodium falciparum (isolate 3D7)) (UniProt P62344). Nature of the assay: PfCDPK1 kinase inhibitors, biochemical, TCAMS library (AID 1159585; cut-off not given, nearly all actives have IC50 up to about 0.98 µM;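 note: inhibitors leave more ATP so luminescence rises with inhibition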). The following applies: recombinant PfCDPK1, Kinase-Glo ATP depletion luminescence. In general terms: In Kinase-Glo more light means more ATP remaining.
Assay [6] addresses Plasmodium falciparum protein kinase 6 (PK6, PF3D7_1337100) (UniProt Q8IDW1). The assay is described as follows: PfPK6 kinase inhibitors, biochemical, TCAMS library (AID 1159586). The settings on record: recombinant PfPK6, Kinase-Glo ATP depletion luminescence.
Assay [7] has as its target Protein kinase 7 (PK7), Plasmodium falciparum 3D7 (PF3D7_0213400) (UniProt Q7YTF7). Nature of the assay: inhibition of Plasmodium PK7 catalytic activity – biochemical, TCAMS antimalarial set, Kinase-Glo luminescence (AID 1159587). The settings on record: recombinant PfPK7, Kinase-Glo ATP depletion luminescence.
The target of assay [8] is Calcium-dependent protein kinase 4 (Plasmodium falciparum (isolate 3D7)) (UniProt Q8IBS5). The assay is described as follows: PfCDPK4 kinase inhibitors, biochemical, TCAMS library (AID 1159588; cut-off not given, nearly all actives have IC50 up to about 0.91 µM). The following applies: recombinant PfCDPK4, Kinase-Glo ATP depletion luminescence.
Sequence of Calcium-dependent protein kinase 4 (Plasmodium falciparum (isolate 3D7)) (Q8IBS5 whole entry, looked up): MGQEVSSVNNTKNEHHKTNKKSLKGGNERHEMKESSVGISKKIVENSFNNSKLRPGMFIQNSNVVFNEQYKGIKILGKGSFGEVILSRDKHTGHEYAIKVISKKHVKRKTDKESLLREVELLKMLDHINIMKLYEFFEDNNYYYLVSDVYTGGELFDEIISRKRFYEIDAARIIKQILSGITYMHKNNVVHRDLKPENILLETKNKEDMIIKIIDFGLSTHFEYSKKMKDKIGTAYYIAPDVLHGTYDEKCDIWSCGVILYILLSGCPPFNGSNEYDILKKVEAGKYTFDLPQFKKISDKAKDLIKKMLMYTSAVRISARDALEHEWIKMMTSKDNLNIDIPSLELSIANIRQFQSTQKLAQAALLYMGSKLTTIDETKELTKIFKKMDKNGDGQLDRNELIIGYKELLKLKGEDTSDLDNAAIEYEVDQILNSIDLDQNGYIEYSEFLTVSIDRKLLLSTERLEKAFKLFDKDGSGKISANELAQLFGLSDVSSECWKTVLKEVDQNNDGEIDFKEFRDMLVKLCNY

Sequence of Calcium-dependent protein kinase 1 (Plasmodium falciparum (isolate 3D7)) (P62344 whole entry, looked up): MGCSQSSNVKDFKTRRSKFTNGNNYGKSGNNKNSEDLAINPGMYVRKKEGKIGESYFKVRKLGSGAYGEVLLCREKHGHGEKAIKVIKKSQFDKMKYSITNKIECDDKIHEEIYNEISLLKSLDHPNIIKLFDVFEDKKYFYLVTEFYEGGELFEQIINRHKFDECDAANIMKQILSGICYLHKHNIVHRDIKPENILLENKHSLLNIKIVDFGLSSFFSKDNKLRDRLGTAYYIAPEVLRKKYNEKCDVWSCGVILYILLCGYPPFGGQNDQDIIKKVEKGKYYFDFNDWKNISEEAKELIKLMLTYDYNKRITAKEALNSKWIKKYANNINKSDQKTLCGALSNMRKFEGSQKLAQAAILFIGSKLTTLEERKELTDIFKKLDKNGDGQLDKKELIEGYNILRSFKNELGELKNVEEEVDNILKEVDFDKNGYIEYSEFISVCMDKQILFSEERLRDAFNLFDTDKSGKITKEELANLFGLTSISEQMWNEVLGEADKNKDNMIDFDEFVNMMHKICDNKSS
Sequence of L-lactate dehydrogenase (Plasmodium falciparum (isolate CDC / Honduras)) (Q27743 whole entry, looked up): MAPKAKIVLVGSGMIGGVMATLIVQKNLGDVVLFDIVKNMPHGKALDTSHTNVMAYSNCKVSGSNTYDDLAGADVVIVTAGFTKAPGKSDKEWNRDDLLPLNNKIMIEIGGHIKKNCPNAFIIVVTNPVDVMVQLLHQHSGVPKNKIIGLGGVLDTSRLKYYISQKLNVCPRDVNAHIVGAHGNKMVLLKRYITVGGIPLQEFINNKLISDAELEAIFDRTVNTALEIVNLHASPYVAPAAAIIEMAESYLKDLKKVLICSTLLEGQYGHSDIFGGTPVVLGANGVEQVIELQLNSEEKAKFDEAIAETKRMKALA
Sequence of Protein kinase 7 (PK7), Plasmodium falciparum 3D7 (PF3D7_0213400) (Q7YTF7 1-343): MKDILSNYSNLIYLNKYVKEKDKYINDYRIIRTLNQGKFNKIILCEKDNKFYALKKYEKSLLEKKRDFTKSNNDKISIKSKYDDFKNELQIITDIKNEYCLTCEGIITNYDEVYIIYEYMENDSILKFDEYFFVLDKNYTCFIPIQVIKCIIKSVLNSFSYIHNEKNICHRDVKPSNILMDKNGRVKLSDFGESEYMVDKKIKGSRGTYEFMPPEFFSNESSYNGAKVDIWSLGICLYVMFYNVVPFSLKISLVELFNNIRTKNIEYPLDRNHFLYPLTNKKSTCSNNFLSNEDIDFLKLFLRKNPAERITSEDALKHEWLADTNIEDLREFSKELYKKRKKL
Sequence of Plasmodium falciparum protein kinase 6 (PK6, PF3D7_1337100) (Q8IDW1 1-305): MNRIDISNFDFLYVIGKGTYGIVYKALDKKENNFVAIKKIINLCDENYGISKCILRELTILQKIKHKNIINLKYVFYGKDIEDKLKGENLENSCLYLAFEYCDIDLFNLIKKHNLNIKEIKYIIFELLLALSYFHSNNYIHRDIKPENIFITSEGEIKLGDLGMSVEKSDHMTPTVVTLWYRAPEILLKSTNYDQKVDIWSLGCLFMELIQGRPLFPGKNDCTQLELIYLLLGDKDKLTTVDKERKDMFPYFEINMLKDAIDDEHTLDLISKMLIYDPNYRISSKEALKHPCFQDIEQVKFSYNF

Regarding `CC1(C)[C@H]2C=C(CN3CCC(NC(=O)Nc4ccc(Cl)c(Cl)c4)CC3)[C@@H]1CC2`, the growth inhibition in assay [1] was 33% (inactive); in assay [4] it was 101% (active). Besides, the values for the inhibition in assay [2] and in assay [3] were 28% (inactive) and 2% (inactive), respectively. Moreover, the outcome in assay [5], in assay [6], in assay [7] and in assay [8] was inactive.

As to `Cc1cc2ccccc2c(CON2C(N)=NC(N)=NC2(C)C)c1C`, the growth inhibition in assay [1] was 31% (inactive); in assay [4], 93% (active). The inhibition (in general, the drop in the measured response relative to a control, in per cent) in assay [2] is 65% (active); in assay [3], -3% (inactive). Moreover, the outcome in assay [5], in assay [6], in assay [7] and in assay [8] was inactive.

`CCn1c2c(c(=N)c3ccccc31)CCC2`: the growth inhibition in assay [1] is 61% (active); in assay [4], 83% (active). Besides, the figures for the inhibition in assay [2] and in assay [3] were 11% (inactive) and 8% (inactive), respectively. Also, the result in assay [5], in assay [6], in assay [7] and in assay [8] was inactive.
